Source: PubChem
HTT ATP protect = protects HTT-Q103 PC12 cells, measured by ATP | PC12 HTT-Q103 induced, cytoprotection, ATP luminescence, 40 h | Potency, µM (titrated, usually from 56.4 µM), for the others: cytoprotection (ATP increase), usual class: activators | 230,000 tested, 0.14% active; active = well fitted curve in the direction sought with a large enough effect; inconclusive = small, poorly fitted or top-dose-only effect, or another doubt; inactive = no such curve, though single readings can be large; an effect the other way counts as inactive or inconclusive; note: % of control where 0% means no effect; nearly all actives have a fitted effect of over 45% in size
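Compounds were screened for protection of PC12 cells against cell death after tebufenozide induction (100 nM final) of mutant Huntingtin exon 1 (Q103) fused to GFP.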
ALDH1A1 inh = ALDH1A1 (human) enzyme inhibition. Purified ALDH1A1, NADH fluorescence, propionaldehyde substrate. Potency, µM (series often up to 75.3 µM), without a hit: at the top dose activity, negative = inhibition, most hits filed as inhibitors. P00352. AID 1030. 220,000 tested, 7.3% active;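 note: plate controls were no enzyme wells and a reference inhibitor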
LMNA splice mod = modulators of lamin A splicing; AID 1487; Potency, µM (titrated, usually from 46.1 µM), for the others: top-dose ratio change, negative = inhibition, hits mostly inhibitors; 200,000 tested, 0.01% active; HeLa LMNA splicing GFP/RFP minigene ratio, 48 h; active = well fitted inhibition curve with a large enough effect in the signal ratio, with a control signal flat, not every such curve was filed as active; inconclusive = small, poorly fitted or top-dose-only effect, or effect the other way, or a change in a side signal; the % refers to the signal ratio; note: % is set by controls: 0 for no effect and ±100 for the full control effect
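Read-out is the ratio of GFP to DsRed2 object intensity, acquired by 488 nm laser-scanning cytometry on HeLa lamin A-EGFP minigene reporter cells. Compound incubation 48 hrs at 37 °C in Opti-MEM with 2% FBS; DMSO 0.5% final.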
HPGD block = inhibitors of human 15-hydroxyprostaglandin dehydrogenase (HPGD) | purified HPGD, NADH fluorescence kinetic, PGE2 substrate | Potency, µM, inactives show at the highest dose activity change, negative = inhibition, actives largely listed as inhibitors | 150,000 tested, 4.3% active; note: % is set by controls: 0 for no effect and ±100 for the full control effect
Target sequence (P15428 whole entry, looked up): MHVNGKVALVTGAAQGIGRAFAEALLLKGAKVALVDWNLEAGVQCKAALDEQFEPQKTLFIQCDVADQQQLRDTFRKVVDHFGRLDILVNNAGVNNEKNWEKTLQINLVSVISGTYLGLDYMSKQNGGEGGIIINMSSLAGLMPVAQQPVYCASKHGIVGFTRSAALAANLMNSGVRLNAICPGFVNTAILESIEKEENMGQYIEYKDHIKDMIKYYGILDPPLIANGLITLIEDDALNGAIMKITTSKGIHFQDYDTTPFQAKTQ
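20 nM HPGD preincubated 15 min at room temperature with compound in 50 mM Tris-HCl pH 8, 0.01% Tween 20. Started with 1 mM NAD+ and 30 uM prostaglandin E2; NADH fluorescence (360/450 nm) read 5 times over 30-s intervals, last minus first.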
HttQ103 aggreg = mutant huntingtin aggregation inhibition; Potency, µM (doses to about 46.1 µM), without a hit: top-dose activity change, negative = inhibition, actives largely listed as inhibitors; 220,000 tested, 1.1% active; AID 1688; PC12 HttQ103-GFP aggregates, Acumen cytometry, 40 h; active = well fitted curve in the direction sought with a large enough effect; inconclusive = small, poorly fitted or top-dose-only effect, or another doubt; inactive = no such curve, though single readings can be large; an effect the other way counts as inactive or inconclusive; note: % is set by controls: 0 for no effect and ±100 for the full control effect; nearly all actives have a fitted effect of over 60% in size
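PC12 cells with ecdysone-inducible HTT exon1 Q103-GFP, induced by 100 nM tebufenozide, given compounds in a concentration series. GFP aggregates (1–25 um, 6 SD above background) counted in lysates by laser-scanning cytometry, 488 nm excitation.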
An asterisk follows results filed as active; ? = inconclusive; / = no result given; ! = not active in a repeat; [ ] = dose if it differs, or a comment. Hits are enriched below; roughly 8.8% of the tested compounds scored in any of these assays. Unless noted, calls come from the whole dose curve; as a rule, active = well fitted inhibition curve with a large enough effect (not every such curve was filed as active); inconclusive = small, poorly fitted or top-dose-only effect, or another doubt; inactive = no such curve, though single readings can be large or run the other way. Potency is the fitted concentration of half-maximal effect.

SMILES | HTT ATP protect | ALDH1A1 inh | LMNA splice mod | HPGD block | HttQ103 aggreg
COc1ccc(OC)c(NC(=O)C2CCC(CNc3c(N4CCC(C)CC4)c(=O)c3=O)CC2)c1 (configuration not stated) | -16% | 2% | ? | 25µM* | -7%
CSc1ccccc1NC(=O)c1ccc(Cl)s1 | -7% | ? | -8% | 20µM* | -2%
CCOC(=O)c1c(NC(=O)c2cc(CC(C)C)on2)sc(C(C)=O)c1C | 14%[10 µM] | ? | -9% | ? | -12%
COc1ccc(S(=O)(=O)Cc2ccc(C(=O)N3CCN(Cc4ccccc4)CC3)o2)cc1 | -8% | 13µM* | -18% | -16% | -2%
CCCCC/C=C\C/C=C\CCCCCCCC(=O)NCCc1ccc(O)c(O)c1 | 15% | -14% | / | -2% | /
COc1ccc2sc(N3C(=O)C4CC=C(C)CC4C3=O)nc2c1 (configuration not stated) | 20%[10 µM] | 13µM* | -9% | -13% | -21%
Cn1c(-c2ccco2)n[nH]c1=S | / | 8% | / | / | 13%
O=C(NCc1cccs1)C1CCC(CNS(=O)(=O)c2ccccc2)CC1 (configuration not stated) | / | 5µM* | / | / | 13%
COc1cccc(C(c2sc3nc(-c4ccco4)nn3c2O)N2CCN(c3ccccc3F)CC2)c1 (configuration not stated) | / | / | -16%[46 µM] | / | /
COc1ccccc1N1CCN(C(CNS(=O)(=O)c2ccccc2)c2cccnc2)CC1 (configuration not stated) | 12%[10 µM] | 20µM* | 6% | -3% | 13%
O=C(CN1CCCc2ccccc21)N1CCc2ccccc21 | 8%[10 µM] | / | / | / | 18%[9.22 µM]
O=C(COC(=O)CCSc1ccc(Cl)cc1)NCc1ccccc1Cl | / | -14% | 4% | -18% | 16µM*
CCN1CCN(c2nc3sc4c(c3c(=O)n2-c2ccc(OC)cc2)CCCCC4)CC1 | -25% | 10µM* | -14% | -14% | -3%
OCCN1CCN(c2ncnc3ccc(Br)cc23)CC1 | 13% | 2% | 1% | -15% | 4.5µM*
Cc1ccnc(Sc2ccc([N+](=O)[O-])cc2[N+](=O)[O-])n1 | -111% | ? | ? | -12% | ?
O=C1OC2(c3cc(Br)c(O)c(Br)c3Oc3c2cc(Br)c(O)c3Br)c2c(Cl)c(Cl)c(Cl)c(Cl)c21 | -79% | 25µM* | / | 13µM* | /
Cc1cccc(Nc2ncnc3nc[nH]c23)c1 | -18%[10 µM] | 8% | -6% | -13% | 13µM*
CCCCC[C@H](O)/C=C/[C@H]1C(=O)C=C[C@@H]1C/C=C\CCCC(=O)O | 5.6µM*! | 2% | / | -10% | /
CCC(C)(C)NC(=O)CCn1c(-c2ccccc2)cc(C(C)=O)c1C | -20% | -10% | / | / | 1%
CSc1ccccc1NC(=O)Cn1c(-c2cscn2)nc2ccccc21 | -7%[10 µM] | -6% | 8% | -11% | -1%
Cc1cnc(CNc2ccnc(-c3ccccc3C(F)(F)F)n2)cn1 | 8% | ? | 1% | / | /
O=[N+]([O-])c1ccc2c(c1)C(N1CCOCC1)/C(=C/COc1ccc(F)cc1)O2 (configuration not stated) | 10%[10 µM] | ? | ? | -14% | ?
CCn1c(SCC(=O)N=Nc2c(O)[nH]c3ccccc23)nc2ccccc21 | -8%[10 µM] | 6.3µM* | ? | -13% | 15%
Cc1noc(C)c1-c1cncnc1N(C)Cc1ccco1 | -28% | -8% | 15% | / | /
CC(C)N(Cc1nccn1C)C(=O)c1cc(COc2ccc3ncccc3c2)on1 | -6% | -7% | / | / | 20µM*
SMILES | HTT ATP protect | ALDH1A1 inh | LMNA splice mod | HPGD block | HttQ103 aggreg
O=C1OC(/C(=C\Nc2cc(Cl)ccc2O)[N+](=O)[O-])c2ccccc21 (configuration not stated) | ? | 14µM* | -10%[9.22 µM] | / | -1%[9.22 µM]
O=C(COC(=O)c1ccco1)Nc1ccc2c(c1)OCCO2 | -13% | -9% | ? | -13% | 14%[9.22 µM]
Cc1onc(-c2ccccc2)c1C(=O)N/N=C/c1cccc(O)c1 | / | 0% | ? | 28µM* | -15%
Cc1ccc(C(=O)CC2(O)C(=O)N(CCc3ccccc3)c3ccc(Br)cc32)o1 (configuration not stated) | 1%[0.074 µM] | ? | -6% | -14% | 16%
Cc1noc(C)c1-c1cc(NCCN2CCOCC2)ncn1 | ? | 20µM* | 0% | / | /
C/[N+]([O-])=C1\Cc2ccccc2C1=O | 3% | 3.5µM* | 2% | -12% | -8%
